SARS 3CLpro inh = SARS-CoV 3CLpro protease inhibition. AID 1706. actives 0.14% (n = 290,000). P0C6X7. recombinant SARS-CoV 3CLpro, quenched FRET peptide cleavage. inhibition, % at 6 µM; in the data active = inhibition above about 12%
BoNT-A LC inh2 = inhibitors of Botulinum neurotoxin A light chain protease; multiplex microsphere protease substrate cleavage, flow cytometry; inhibition, % at 10 µM; actives 0.17% (n = 360,000); AID 588499
Autofluor counter = compound fluorescence in toxin protease inhibitor counterscreen. compound autofluorescence counterscreen, microsphere flow cytometry; active compounds read high. fluorescence intensity (no concentration beside the values). actives 3.1% (n = 360,000). AID 624483; in the data active = fluorescence intensity above about 16000; inconclusive = no clear call, values can overlap the other calls
BoNT-F LC inh = inhibitors of Botulinum neurotoxin F light chain protease; Multiplex microsphere protease cleavage assay, flow cytometry; inhibition, % at 10 µM; actives 0.22% (n = 360,000); in the data active = inhibition above about 35%, passing the limit was not always enough; inconclusive = no clear call, values can overlap the other calls
Anthrax LF inh2 = blocks Bacillus anthracis lethal factor protease. multiplex microsphere protease cleavage assay, LF. inhibition, % at 10 µM. actives 0.12% (n = 360,000). AID 588501
Numbers stand for hits; – = inactive; ? = inconclusive; · = no result shown. In the library only some 3.5% were active in any assay of this set; here they are far more common. Cut-off read from the data, not from the text of the source, unless noted: active = inhibition above about 30%; inconclusive = no clear call, values can overlap the other calls; inactive = below that.

SMILES	SARS 3CLpro inh	BoNT-A LC inh2	Autofluor counter	BoNT-F LC inh	Anthrax LF inh2
O=S(=O)(c1ccc2ccccc2c1)N(CC(O)COCc1ccco1)c1ccccc1 (centres undefined)	–	–	23464	–	–
Nc1ccc(C(=O)c2ccc3c(c2)OCCO3)cc1N	–	–	21110	–	–
COc1ccc(S(=O)(=O)N2CCN(C(=O)c3c(-c4ccccc4)noc3C)CC2)cc1	–	–	–	–	–
O=C(Nc1ccccc1Cl)N1CCSc2ccccc21	–	–	–	–	–
COc1ccccc1NS(=O)(=O)c1cccc(NS(=O)(=O)c2cc(C(=O)O)ccc2Cl)c1	·	–	–	–	–
O=C1CC(c2ccccc2)NC(=S)N1 (centres undefined)	·	–	–	–	–
Cc1nc(N2CCC(C(N)=O)CC2)c2nnn(Cc3ccccc3)c2n1	–	–	21409	–	–
Cc1ccccc1S(=O)(=O)Cc1ccc(C(=O)NCCCN2CCCC2)o1	–	–	–	–	–
Cc1noc(C)c1COC(=O)c1cc2c(C)nn(-c3ccc(F)cc3)c2s1	·	–	–	–	–
COc1cc(C(=O)NC(=S)Nc2ccc(Cl)c(C(=O)O)c2)cc(OC)c1OC	–	–	–	–	–
COc1cc(/C=C2/SC(=S)N(CC(=O)Nc3nc4ccccc4s3)C2=O)cc(OC)c1OC	–	40	–	–	42
Cc1ccc(CS(=O)(=O)CCC(=O)NCCN(C)Cc2ccccc2)cc1	–	–	23874	–	–
CCC(=O)Nc1ccc(S(=O)(=O)N2CCCCC2)cc1OC	–	–	–	–	–
COc1ccc(C2CC(C(F)(F)F)n3ncc(C(=O)O)c3N2)cc1OC (centres undefined)	–	–	–	–	–
CCN(Cc1ccccc1)C(=O)CCS(=O)(=O)c1ccc2c(c1)NC(=O)CO2	–	–	–	–	–
CCC(C)n1c(S(=O)(=O)O)nc2ccccc21 (centres undefined)	–	–	22449	–	–
O=C(O)c1cccc(NC(=O)C23CC4CC(C2)CC(n2cnc(Cl)n2)(C4)C3)c1	–	–	–	–	–
CCOC(=O)CSc1ncc(OC)c(Sc2ccc(Cl)cc2)n1	–	?	21505	–	–
Cc1cc(Cl)c(S(=O)(=O)NC(C(=O)O)C(C)C)cc1OCC(=O)NC1CCCCC1 (centres undefined)	–	?	20262	–	–
CC1(C)CN(c2ccccc2)N(Cc2ccc(F)cc2)C1=O	–	–	18014	–	–
O=C(NCCN1CCOCC1)c1ccc(CS(=O)c2ccccc2Cl)o1 (centres undefined)	–	–	–	–	–
CCC(CC)CN1C(N(C)C)=NC[C@@H]1CC(C)C	·	–	–	–	–
COc1ccc(N(CC(=O)Nc2ccc(F)c(Cl)c2)S(=O)(=O)c2c(C)noc2C)cc1	–	–	16336	–	–
COc1ccc(N2C(=O)C3C4C=CC(C4)C3C2=O)c(OC)c1 (centres undefined)	–	–	22210	–	–
Cc1ccc(C)n1-c1ccc(N2CCOCC2)cc1	–	–	–	–	–
SMILES	SARS 3CLpro inh	BoNT-A LC inh2	Autofluor counter	BoNT-F LC inh	Anthrax LF inh2
CCOC(=O)N1CCN(C(=O)CSCc2nc(-c3ccccc3F)oc2C)CC1	–	–	?	–	–
CCSc1cc(C)nc2c(-c3ccc(Cl)cc3)c(C)nn12	–	–	20908	–	–
COc1ccc(NC(=O)CC2C(=O)N(c3cccc(OC)c3)C(=O)N2CCC(C)C)cc1 (centres undefined)	–	–	19759	–	–
COC(=O)c1ccccc1NC(=O)c1cc(-c2cccs2)on1	–	–	20518	–	–
Cc1ccc(C2CC2C(=O)NNC(=S)Nc2cccc(Cl)c2)cc1 (centres undefined)	–	–	20873	–	–
CCN(CC)CCCN(Cc1cc2cc3c(cc2[nH]c1=O)OCO3)C(=S)NC	–	–	–	35	–
CC(=O)Cc1nsc(NC(=O)c2cc(-c3ccccc3Cl)oc2C)n1	–	–	–	–	–
Cc1ccc(-c2nc3sc4c(N)ncnc4c3c3c2CCCC3)cc1	–	–	22379	–	–
CCN1CCN(S(=O)(=O)c2ccc(OC)c3ccccc23)CC1	–	–	–	?	–
FC(F)Oc1ccc(NC(=S)NCc2ccccc2)cc1	–	–	–	–	–
O=C1CC(NNC(=O)c2ccccc2)C(=O)N1 (centres undefined)	–	–	–	–	–
Cc1scc(-c2n[nH]c(=S)n2Cc2ccccc2)c1C	–	–	–	–	–
FC(F)(F)c1cc(-c2ccco2)nc(-n2nnc3ccccc32)n1	–	–	–	–	–
Cc1ccc2nc(NC(=O)CSc3nc4c(c(=O)n3C)SC(C)C4)sc2c1 (centres undefined)	–	–	–	–	–
C=CCn1c(Cc2c[nH]c3ccccc23)nnc1SCC(=O)NCc1ccccc1	–	–	23009	–	–
O=C1CC(SCCO)C(=O)N1c1ccccc1 (centres undefined)	–	–	23642	–	–
Nc1nn(S(=O)(=O)c2ccccc2)cc1-c1cccc([N+](=O)[O-])c1	–	–	–	–	–
O=C1CC(NCc2ccccc2)C(=O)N1c1ccc(F)cc1 (centres undefined)	–	–	–	–	–
O=C(C1CC(=O)N(c2ccccc2)C1)N1CCN(C2=NS(=O)(=O)c3ccccc32)CC1 (centres undefined)	–	–	23523	–	–
Cc1ccc(C2=NN(CC(=O)NCc3ccco3)C(=O)CC2)cc1	–	–	–	–	–
CC(C)(C)NC(=O)N1CCN(S(=O)(=O)c2ccc3c(c2)CCC3)CC1	·	–	–	–	–
C=CCOc1ccccc1/C=C/C(=O)O	–	–	22958	–	–
Cc1ccc(C)c(-n2c(N)c(C(N)=O)sc2=S)c1	–	–	–	–	–
O=C(CCC(NC(=O)OCc1ccccc1)C(=O)OCC(=O)N1CCCCC1)OCC(=O)N1CCCCC1 (centres undefined)	–	–	21055	–	–
CCc1ccc(N2C(=O)c3sc4nnc(C)c(=O)n4c3C2=O)cc1	–	–	20580	–	–
SMILES	SARS 3CLpro inh	BoNT-A LC inh2	Autofluor counter	BoNT-F LC inh	Anthrax LF inh2
COc1cc(CN2CCCCCC2)cc([N+](=O)[O-])c1O	–	–	–	–	–
Cc1ccc(C(=O)CSc2nnnn2-c2ccccc2)o1	–	–	–	–	–
O=C(C1CCC(=O)N(C2CC2)C1)N1CCN(c2cccc(Cl)c2)CC1 (centres undefined)	–	–	–	–	–
O=C(Nc1nccs1)c1ccc(NC(=O)c2ccco2)cc1	–	–	17273	–	–
CCOc1ccc(S(=O)(=O)n2cc(-c3ccc(F)cc3)c(N)n2)cc1	–	–	23064	–	–
O=C(c1ccc(C(=O)N2CCCc3ccccc32)s1)N1CCCc2ccccc21	–	–	–	–	–
CCN1CCc2ccccc2C1	–	–	–	–	–
C[C@@H]1CN([C@H](C)CO)C(=O)CCCn2nncc2CO[C@H]1CN(C)C(=O)Nc1ccc2c(c1)OCO2	·	–	–	–	–
CCC(=O)N1CCc2cc(Br)cc(S(=O)(=O)NCCCN(C)Cc3ccccc3)c21	–	–	–	–	–
COc1ccc(CCN(C)C(=O)CSc2nccn2C)cc1OC	–	?	19523	–	–
